Results reported in publication PMC11062922 (Nature Chemical Biology, 2023).
Where two headings read alike, the source gives them in different places.

Key:
Design in all cases: species or system human, MV4-11 + K-562 + COLO205 + SK-N-BE2 + OVCAR-8
CIT = settings: read-out: apparent Kd, n = 1
CSNK1A1 = settings: read-out: apparent Kd, n = 1
CSNK1D = settings: read-out: apparent Kd, n = 1
CSNK1E = settings: read-out: apparent Kd, n = 1
DDR1 = settings: read-out: apparent Kd; compound concentrations: 100 nM and 1000 nM (sheet 'Samples'), CATDS: 7.6072029759196497E-2; n = 1
DDR2 = settings: read-out: apparent Kd; compound concentrations: 100 nM and 1000 nM (sheet 'Samples'), CATDS: 5.6437798094111098E-2; n = 1
MAPK10 = settings: read-out: apparent Kd, compound concentrations: 100 nM and 1000 nM (sheet 'Samples'), n = 1
MAPK14 = settings: read-out: apparent Kd, compound concentrations: 100 nM and 1000 nM (sheet 'Samples'), n = 1
MAPK9 = settings: read-out: apparent Kd, n = 1
MAPKAPK2 = settings: read-out: apparent Kd, n = 1
NLK = settings: read-out: apparent Kd; compound concentrations: 100 nM and 1000 nM (sheet 'Samples'), CATDS: 9.0409575218607804E-2; n = 1
RIPK2 = settings: read-out: apparent Kd, n = 1
CLK1 = settings: read-out: apparent Kd; compound concentrations: 100 nM and 1000 nM (sheet 'Samples'), CATDS: 7.5926373911313003E-2; n = 1
CLK4 = settings: read-out: apparent Kd; compound concentrations: 100 nM and 1000 nM (sheet 'Samples'), CATDS: 5.3158030493379999E-2; n = 1
CSNK1G1 = settings: read-out: apparent Kd; compound concentrations: 100 nM and 1000 nM (sheet 'Samples'), CATDS: 3.9062620233065198E-2; n = 1
CSNK2A1;CSNK2A3 = settings: read-out: apparent Kd; compound concentrations: 100 nM and 1000 nM (sheet 'Samples'), CATDS: 3.8692946827206802E-2; n = 1
DYRK1A = settings: read-out: apparent Kd; compound concentrations: 100 nM and 1000 nM (sheet 'Samples'), CATDS: 3.9869758928983597E-2; n = 1
EIF2AK1 = settings: read-out: apparent Kd; compound concentrations: 100 nM and 1000 nM (sheet 'Samples'), CATDS: 5.2303665150266299E-2; n = 1
GAK = settings: read-out: apparent Kd; compound concentrations: 100 nM and 1000 nM (sheet 'Samples'), CATDS: 7.9054270069147406E-2; n = 1
MAPK8 = settings: read-out: apparent Kd; compound concentrations: 100 nM and 1000 nM (sheet 'Samples'), CATDS: 0.19867179384424899; n = 1
NUAK1 = settings: read-out: apparent Kd; compound concentrations: 100 nM and 1000 nM (sheet 'Samples'), CATDS: 4.4301419887818799E-2; n = 1
PIP4K2C = settings: read-out: apparent Kd; compound concentrations: 100 nM and 1000 nM (sheet 'Samples'), CATDS: 4.1544409686620098E-2; n = 1
PTK2B = settings: read-out: apparent Kd; compound concentrations: 100 nM and 1000 nM (sheet 'Samples'), CATDS: 4.7862573300624302E-2; n = 1
PTK2 = settings: read-out: apparent Kd; compound concentrations: 100 nM and 1000 nM (sheet 'Samples'), CATDS: 4.8653444665563698E-2; n = 1
RPS6KA1 = settings: read-out: apparent Kd; compound concentrations: 100 nM and 1000 nM (sheet 'Samples'), CATDS: 4.3998663303794899E-2; n = 1
TNK1 = settings: read-out: apparent Kd; compound concentrations: 100 nM and 1000 nM (sheet 'Samples'), CATDS: 9.9368831187406595E-2; n = 1
TTK = settings: read-out: apparent Kd; compound concentrations: 100 nM and 1000 nM (sheet 'Samples'), CATDS: 7.5031677714786096E-2; n = 1
PIK3CD = settings: read-out: apparent Kd; compound concentrations:100 nM and 1000 nM (sheet 'Samples'); n = 1
PKN3 = settings: read-out: apparent Kd; compound concentrations:100 nM and 1000 nM (sheet 'Samples'); n = 1
PRKX = settings: read-out: apparent Kd; compound concentrations:100 nM and 1000 nM (sheet 'Samples'); n = 1
PSMC3 = settings: read-out: apparent Kd; compound concentrations:100 nM and 1000 nM (sheet 'Samples'); n = 1
SIK3 = settings: read-out: apparent Kd; compound concentrations:100 nM and 1000 nM (sheet 'Samples'); n = 1
TGFBR2 = settings: read-out: apparent Kd; compound concentrations:100 nM and 1000 nM (sheet 'Samples'); n = 1
[1] = compound concentrations:100 nM and 1000 nM (sheet 'Samples')

Nc1nccc(-c2c(-c3ccc(F)cc3)ncn2C2CCN(CC(F)(F)F)CC2)n1 [SB-236560]
potency estimated from few doses (CIT; compound concentrations: 100 nM and 1000 nM (sheet 'Samples'), CATDS: 7.9772232901770906E-2): 0.168 µM | potency estimated from few doses (CSNK1A1; compound concentrations: 100 nM and 1000 nM (sheet 'Samples'), CATDS: 5.74682899523659E-2): 0.514 µM | potency estimated from few doses (CSNK1D; compound concentrations: 100 nM and 1000 nM (sheet 'Samples'), CATDS: 0.160108926806518): 0.0413 µM | potency estimated from few doses (CSNK1E; compound concentrations: 100 nM and 1000 nM (sheet 'Samples'), CATDS: 0.10532594591196801): 0.0877 µM | potency estimated from few doses (DDR1): 0.191 µM | potency estimated from few doses (DDR2): 0.559 µM | potency estimated from few doses (MAPK10; CATDS: 4.9775918057440499E-2): 1.15 µM | potency estimated from few doses (MAPK14; CATDS: 0.14251472882722499): 0.05 µM | potency estimated from few doses (MAPK9; compound concentrations: 100 nM and 1000 nM (sheet 'Samples'), CATDS: 6.3726988892981506E-2): 0.338 µM | potency estimated from few doses (MAPKAPK2; compound concentrations: 100 nM and 1000 nM (sheet 'Samples'), CATDS: 0.17165135235048001): 0.0371 µM | potency estimated from few doses (NLK): 0.123 µM | potency estimated from few doses (RIPK2; compound concentrations: 100 nM and 1000 nM (sheet 'Samples'), CATDS: 0.128634977422559): 0.0598 µM

CCCN1CCC=C(c2ccc(Nc3nc(Nc4ccccc4C(N)=O)c4cc[nH]c4n3)c(C)c2)C1 [GSK994854A]
potency estimated from few doses (CLK1): 0.392 µM | potency estimated from few doses (CLK4): 0.801 µM | potency estimated from few doses (CSNK1D; compound concentrations: 100 nM and 1000 nM (sheet 'Samples'), CATDS: 3.8251361436103803E-2): 2.01 µM | potency estimated from few doses (CSNK1E; compound concentrations: 100 nM and 1000 nM (sheet 'Samples'), CATDS: 3.6903644151272202E-2): 2.3 µM | potency estimated from few doses (CSNK1G1): 1.87 µM | potency estimated from few doses (CSNK2A1;CSNK2A3): 1.93 µM | potency estimated from few doses (DYRK1A): 1.74 µM | potency estimated from few doses (EIF2AK1): 0.831 µM | potency estimated from few doses (GAK): 0.365 µM | potency estimated from few doses (MAPK10; CATDS: 6.4300767582532795E-2): 0.535 µM | potency estimated from few doses (MAPK8): 0.094 µM | potency estimated from few doses (MAPK9; compound concentrations: 100 nM and 1000 nM (sheet 'Samples'), CATDS: 7.8815653035512301E-2): 0.367 µM | potency estimated from few doses (NUAK1): 1.27 µM | potency estimated from few doses (PIP4K2C): 1.53 µM | potency estimated from few doses (PTK2B): 1.03 µM | potency estimated from few doses (PTK2): 0.989 µM | potency estimated from few doses (RPS6KA1): 1.29 µM | potency estimated from few doses (TNK1): 0.25 µM | potency estimated from few doses (TTK): 0.4 µM

Fc1ccc(-c2nc[nH]c2-c2ccncc2)cc1 [SB-217360]
potency estimated from few doses (CIT; [1]): 0.926 µM | potency estimated from few doses (CSNK1A1; [1]): 0.098 µM | potency estimated from few doses (CSNK1D; [1]): 0.0405 µM | potency estimated from few doses (CSNK1E; [1]): 0.623 µM | potency estimated from few doses (MAPK14; CATDS: 6.0932890746218903E-2): 0.445 µM | potency estimated from few doses (MAPK9; [1]): 0.526 µM | potency estimated from few doses (MAPKAPK2; [1]): 0.0838 µM | potency estimated from few doses (PIK3CD): 0.114 µM | potency estimated from few doses (PKN3): 0.212 µM | potency estimated from few doses (PRKX): 0.0775 µM | potency estimated from few doses (PSMC3): 1.19 µM | potency estimated from few doses (RIPK2; [1]): 0.0995 µM | potency estimated from few doses (SIK3): 1.44 µM | potency estimated from few doses (TGFBR2): 1.14 µM
